High-throughput results: PubChem, several laboratories
Most compounds without a hit are left out; they make up all but 4.1% or so of the library.
MEKK3 PB1 HTS – modulators of MEKK3-MEK5 PB1 binding, primary screen, biochemical, wildtype MEKK3, multiplex bead flow cytometry, Alexa488-MEK5. actives 1.4% (n = 290,000). bead-based flow cytometry, Alexa488-MEK5 binding to MEKK3; actives lie on both sides; 0 = blocked by unlabeled MEK5, 100 = vehicle. AID 1529, 2009. binding response (% of control), % at 10 µM. Mitogen-activated protein kinase kinase kinase 3 (Homo sapiens), Q99759;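 active means binding response more than 3 SD above or below the average of its plate-row segment, actives on both sides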;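 further: Alexa488 bead fluorescence after subtracting the streptavidin-only scavenger bead signal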
Target sequence (Q99759 whole entry, looked up): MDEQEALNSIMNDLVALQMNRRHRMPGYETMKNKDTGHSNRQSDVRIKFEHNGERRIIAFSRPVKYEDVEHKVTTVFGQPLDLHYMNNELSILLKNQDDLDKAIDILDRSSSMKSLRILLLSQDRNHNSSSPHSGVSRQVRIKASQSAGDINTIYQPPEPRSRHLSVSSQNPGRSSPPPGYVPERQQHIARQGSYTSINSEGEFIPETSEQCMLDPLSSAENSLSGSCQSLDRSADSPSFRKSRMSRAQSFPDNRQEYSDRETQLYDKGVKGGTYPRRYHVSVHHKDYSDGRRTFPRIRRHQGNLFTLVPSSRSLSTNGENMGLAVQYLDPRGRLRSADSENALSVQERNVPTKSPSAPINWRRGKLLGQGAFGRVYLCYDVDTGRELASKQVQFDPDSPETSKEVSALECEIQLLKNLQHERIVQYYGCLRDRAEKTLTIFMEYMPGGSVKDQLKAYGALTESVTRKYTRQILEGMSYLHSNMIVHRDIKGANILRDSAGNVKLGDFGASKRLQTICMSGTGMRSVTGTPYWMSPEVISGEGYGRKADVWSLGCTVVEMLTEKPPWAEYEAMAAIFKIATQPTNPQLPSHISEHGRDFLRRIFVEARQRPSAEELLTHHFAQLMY
CHT block – inhibitors of human choline transporter CHT. High affinity choline transporter 1 (Homo sapiens), Q9GZV3. CHT-expressing cells, membrane potential dye, choline response; active compounds read low. B-score at 10 µM. actives 0.86% (n = 310,000). AID 488975, 2010;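 active means B-score over 3 SD under the library average, and starting fluorescence ratio not unusually high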;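 further: choline stimulus applied at its EC90 after an EC20 pre-addition; B-score computed on integrated fluorescence ratio after choline addition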
CHT PAM – CHT positive allosteric modulators, primary screen, cell-based, membrane potential dye, choline EC20 | B-score at 10 µM | CHT-expressing cells; active compounds read high; LV-AA mutant CHT in HEK293 cells | actives 0.49% (n = 310,000) | AID 488977, 2010 | High affinity choline transporter 1 (Homo sapiens), Q9GZV3;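 active means initial fluorescence not abnormally high and integrated response B-score, plate-corrected, over 3 SD above library mean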
SUMO Mot1 rescue – yeast Mot1-301 growth rescue at high temperature, primary screen, SUMOylation pathway inhibitor project, S. cerevisiae, ATP luminescence, 38.5C | S. cerevisiae Mot1-301 growth rescue; percent above DMSO median, 100 means doubled | growth rescue, % at 18.8 µM | actives 1% (n = 320,000) | AID 2716, 2010;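 active means every valid replicate shows activation above 250% relative to neutral control wells; inactive means the rest, any valid replicate at or below 250%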
MEKK2mut PB1 HTS – MEK5 binding signal on mutant MEKK2 PB1, primary screen, biochemical, multiplex bead flow cytometry, Alexa488-MEK5. AID 1530, 2009. actives 0.35% (n = 290,000). Alexa488-MEK5 binding to MEKK2 mutant. percent response, % at 10 µM; in the data active means percent response above about 24%, passing the limit was not always enough
MEKK2 WT-MEK5 – modulators of MEK5 binding to wildtype MEKK2, primary screen, biochemical, multiplex bead flow cytometry, Alexa488-MEK5 | actives 1.1% (n = 290,000) | binding response (% of control), % at 10 µM | Mitogen-activated protein kinase kinase kinase 2 (Homo sapiens), Q9Y2U5 | Alexa488-MEK5 binding to MEKK2 WT; actives lie on both sides | AID 1531, 2009; in the data active means binding response below about 67% or above about 130%
MEKK2wt confirm – modulators of MEK5 binding to wildtype MEKK2, confirmation, biochemical, single concentration, multiplex bead flow cytometry; shares compounds with MEKK3 PB1 HTS; Alexa488-MEK5 binding to MEKK2 WT; actives lie on both sides; binding response (% of control), % at 10 µM; actives 2.4% (n = 5,900); AID 1892, 2009; in the data active means binding response below about 16% or above about 210%; inactive means in between
MEKK2mut-MEK5 – mutant MEKK2 PB1-MEK5 binding signal retest – biochemical, single concentration, multiplex bead flow cytometry, confirmation; shares compounds with MEKK3 PB1 HTS; Alexa488-MEK5 binding to MEKK2 mutant; percent response, % at 10 µM; actives 2% (n = 5,900); in the data active means percent response mostly above about 71%, no sharp cut-off; inactive means mostly below about 38%;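 further: higher means compound restores mutant binding toward wildtype level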
MEKK3-MEK5 inh – MEKK3 wild-type PB1 binding to MEK5, inhibitors, confirmation, biochemical, bead multiplex flow cytometry, single concentration, wildtype. shares compounds with MEKK3 PB1 HTS. Alexa488-MEK5 binding to MEKK3; active compounds read low. binding response (% of control), % at 10 µM. actives 1.8% (n = 5,900). AID 1894, 2009;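 active means binding response below 72% of control, or above a set upper limit, though filed actives all read lower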;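 further: lower values mean stronger disruption of MEK5 binding to MEKK3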
Of the large screens only hits and unclear results are named; the others gave an inactive call (follow-up assays come after a bar, where shown); [ ] = remark or other dose.

Cc1ccc(P(=O)(CSC(=N)N)c2ccc(C)cc2)cc1	MEKK3 PB1 HTS 133 | MEKK2wt confirm inactive | MEKK2mut-MEK5 inactive | MEKK3-MEK5 inh inactive
O=C(CSc1cccc(C(F)(F)F)c1)NC(=O)c1ccccc1	MEKK3 PB1 HTS 146 | MEKK2wt confirm inactive | MEKK2mut-MEK5 inactive | MEKK3-MEK5 inh inactive
COc1ccc(N=C2SC(CC(=O)Nc3ccccc3)C(=O)N2CCc2ccccn2)cc1 (centres undefined)	SUMO Mot1 rescue 356.4
CC(=O)N1N=C(c2ccc(NS(C)(=O)=O)cc2)CC1c1ccc2nccnc2c1 (centres undefined)	none
CCCCN1C(=S)NC[C@@H]1c1ccccc1	none
O=C(CSc1ccccc1Cl)NC1CCCc2ccccc21 (centres undefined)	none
CCOc1cc(/C=C2\SC(=S)N(NS(=O)(=O)c3ccccc3)C2=O)ccc1O	none
CN1CCN(c2ccc(NC(=O)c3ccc(C#N)cc3F)cc2Cl)CC1	none
COc1ccc(OC)c(-n2c(=O)c3ccccc3c3ccccc3c2=O)c1	MEKK3 PB1 HTS 72[inhibitor] | MEKK2wt confirm inactive | MEKK2mut-MEK5 inactive | MEKK3-MEK5 inh inactive
Cc1ccc(C(=O)CSc2ncn[nH]2)cc1	none
CCC(C)NCCCOc1c(C)cc(C)cc1Br (centres undefined)	MEKK3 PB1 HTS 147 | MEKK2wt confirm inactive | MEKK2mut-MEK5 inactive | MEKK3-MEK5 inh inactive
Cc1ccc2nc(SC(C(=O)Nc3ccc(F)cc3)c3ccccc3)[nH]c2c1 (centres undefined)	MEKK3 PB1 HTS 153 | MEKK2wt confirm inactive | MEKK2mut-MEK5 inactive | MEKK3-MEK5 inh inactive
CCCCCNCC(=O)Nc1cccc(C(=O)Nc2cccc(C(F)(F)F)c2)c1	MEKK2 WT-MEK5 174.0 | MEKK2wt confirm inactive | MEKK2mut-MEK5 inactive | MEKK3-MEK5 inh inactive
Nc1c(-c2ccccc2)cnn1-c1ccc(C(=O)O)cc1	MEKK3 PB1 HTS 82.0[inhibitor] | MEKK2wt confirm inactive | MEKK2mut-MEK5 inactive | MEKK3-MEK5 inh inactive
CCOCCCNC(=S)Nc1cc(C)cc(C)c1	MEKK3 PB1 HTS 141 | MEKK2wt confirm inactive | MEKK2mut-MEK5 inactive | MEKK3-MEK5 inh inactive
CCCCCCc1cc2cc(S(=O)(=O)c3ccc(F)cc3)c(=O)oc2cc1O	MEKK3 PB1 HTS 138 | MEKK2wt confirm inactive | MEKK2mut-MEK5 inactive | MEKK3-MEK5 inh inactive
CCCCN1C(=O)C(CC(=O)NCC)SC1=Nc1ccccc1 (centres undefined)	MEKK3 PB1 HTS 134 | MEKK2wt confirm inactive | MEKK2mut-MEK5 inactive | MEKK3-MEK5 inh inactive
COC(=O)/C=C/CC(C)OS(N)(=O)=O (centres undefined)	MEKK2 WT-MEK5 152 | MEKK2wt confirm inactive | MEKK2mut-MEK5 inactive | MEKK3-MEK5 inh inactive
N#CC(C#N)=Cc1cnc(N2CCN(c3ccccc3)CC2)s1	none
CCCCCCOc1ccc(/C(C)=N/NC2=NCCN2)cc1[N+](=O)[O-]	MEKK2 WT-MEK5 203 | MEKK2wt confirm 226 | MEKK2mut-MEK5 inactive | MEKK3-MEK5 inh inactive
CCN(CCNCC(O)COc1ccccc1C(C)C)c1cccc(C)c1 (centres undefined)	MEKK2mut PB1 HTS 44, MEKK2 WT-MEK5 174 | MEKK2wt confirm inactive | MEKK2mut-MEK5 inactive | MEKK3-MEK5 inh inactive
O=Cc1c(N2CCN(CCO)CC2)nc2ccccn2c1=O	none
COc1ccc(-c2sc(Nc3ccccc3)n[n+]2-c2ccc(F)cc2)c(C)c1C	CHT block -5.4, MEKK2mut PB1 HTS 37, MEKK2 WT-MEK5 141 | MEKK2wt confirm inactive | MEKK2mut-MEK5 inactive | MEKK3-MEK5 inh inactive
COc1ccc(NC2CC(=O)N(c3ccc(C(=O)O)cc3)C2=O)cc1 (centres undefined)	MEKK3 PB1 HTS 130 | MEKK2wt confirm inactive | MEKK2mut-MEK5 inactive | MEKK3-MEK5 inh inactive
CC1=N/C(=C\c2ccc([N+](=O)[O-])cc2)C(=O)N1c1ccc(Br)c(C)c1	MEKK3 PB1 HTS 82[inhibitor], MEKK2 WT-MEK5 -2.0 | MEKK2wt confirm inactive | MEKK2mut-MEK5 inactive | MEKK3-MEK5 inh inactive
CCCCNC(=O)c1onc(CCl)c1C(=O)OC	none
O=c1c(C=NCCN2CCNCC2)c(-c2ccccc2)[nH]n1-c1ccc([N+](=O)[O-])cc1	MEKK2 WT-MEK5 179 | MEKK2wt confirm inactive | MEKK2mut-MEK5 inactive | MEKK3-MEK5 inh inactive
CC(C)n1c(=NC(=O)c2ccco2)c(C#N)cc2c(=O)n3ccccc3cc21	CHT PAM 7.2 (no result: MEKK3 PB1 HTS, MEKK2mut PB1 HTS, MEKK2 WT-MEK5)
CCNc1ccc(S(=O)(=O)N(C)C)cc1NCC(=O)Nc1ccccc1F	none
N=C(N)SCc1cn(-c2ccccc2)nc1-c1ccc(Br)cc1	MEKK2mut PB1 HTS 107, MEKK2 WT-MEK5 256 (no result: CHT block, CHT PAM, SUMO Mot1 rescue) | MEKK2wt confirm 265 | MEKK2mut-MEK5 105 | MEKK3-MEK5 inh inactive
CCOc1ccccc1NC(=O)CN1CCN(Cc2ccccc2)CC1	none
Cc1ccc(/C=N/Nc2cc(C)nc(NCc3ccccc3)n2)cc1	MEKK2mut PB1 HTS 63, MEKK2 WT-MEK5 199 | MEKK2wt confirm inactive | MEKK2mut-MEK5 inactive | MEKK3-MEK5 inh inactive
O=C1CC(c2cccc(Cl)c2)c2cc3c(cc2N1)CCC3 (centres undefined)	MEKK3 PB1 HTS 2.0[inhibitor], MEKK2 WT-MEK5 -2.0[inhibitor] | MEKK2wt confirm inactive | MEKK2mut-MEK5 inactive | MEKK3-MEK5 inh inactive
COc1ccc(-c2nc(CSCC(=O)NC3CCCC3)c(C)o2)cc1OC	none
O=C1C=C(O)C(n2cncn2)C(c2cc(F)ccc2F)C1 (centres undefined)	none
CCOC(=O)c1c(NC(=O)CSc2nnnn2C)sc(C)c1-c1ccc(C)cc1	none
